# Experimental data published in PubChem BioAssay (EPA / NIEHS).
# Results filed as inconclusive are left out. Activity calls are given as the source filed them. The calls were made as follows: active = hit-call score of the fitted dose curve at least 0.9, where 1 is the maximum; inconclusive = response in the unintended direction; inactive = score below 0.9.
# Target: human Matrix Metalloproteinase-9 (MMP9), MMP9 (gene 4318) (UniProt P14780)
# Experiment: NVS_ENZ_hMMP9: NovaScreen (NVS) Enzymatic Assay for human Matrix Metalloproteinase-9 (MMP9) (AID 2283190);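 also: cell-free recombinant MMP9 protease activity read by fluorescent substrate signal; active means inhibition seen as loss of fluorescence signal versus DMSO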
# How it was run: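 Cell-free recombinant MMP9 enzyme activity measured by fluorescence intensity 1 h after dosing. Primary screen in duplicate at 25 uM, actives followed in concentration series; loss of signal relative to DMSO.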
# Sequence of human Matrix Metalloproteinase-9 (MMP9), MMP9 (gene 4318) (P14780 whole entry, looked up): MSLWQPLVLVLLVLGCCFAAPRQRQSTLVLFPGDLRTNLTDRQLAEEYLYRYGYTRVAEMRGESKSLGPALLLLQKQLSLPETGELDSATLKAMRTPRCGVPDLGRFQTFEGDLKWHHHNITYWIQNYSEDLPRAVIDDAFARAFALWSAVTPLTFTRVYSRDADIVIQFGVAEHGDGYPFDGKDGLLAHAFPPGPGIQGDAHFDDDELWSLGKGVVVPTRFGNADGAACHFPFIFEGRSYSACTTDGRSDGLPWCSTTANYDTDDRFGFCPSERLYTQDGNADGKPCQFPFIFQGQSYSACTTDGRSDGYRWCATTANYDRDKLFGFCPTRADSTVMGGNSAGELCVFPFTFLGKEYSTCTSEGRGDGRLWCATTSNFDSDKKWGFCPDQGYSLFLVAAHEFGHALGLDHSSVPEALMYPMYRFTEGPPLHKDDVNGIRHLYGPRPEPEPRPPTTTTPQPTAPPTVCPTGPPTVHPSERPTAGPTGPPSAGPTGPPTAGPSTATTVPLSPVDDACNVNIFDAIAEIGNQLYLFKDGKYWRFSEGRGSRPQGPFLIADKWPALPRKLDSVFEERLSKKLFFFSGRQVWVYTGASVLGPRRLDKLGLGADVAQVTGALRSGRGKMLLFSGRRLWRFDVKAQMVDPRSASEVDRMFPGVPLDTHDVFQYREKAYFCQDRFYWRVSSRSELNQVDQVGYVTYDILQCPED
SMILES,AC50,outcome
CC(C)(N=C=O)c1cccc(C(C)(C)N=C=O)c1,0.933 µM (active),
C=C(C)C(=O)OCC(CC)(COC(=O)C(=C)C)COC(=O)C(=C)C,0.749 µM (active),
NC(=S)NNC(N)=S,3.45 µM (active),
c1ccc(Oc2ccccc2)cc1,,inactive
CSCCC=O,0.684 µM (active),
CCOCCOCCOCC,15.4 µM (active),
O=C1OC[C@H](Cc2cccc(O)c2)[C@H]1Cc1cccc(O)c1,5.03 µM (active),

# Target: human Phosphodiesterase 10 (PDE10), PDE10A (gene 10846) (UniProt Q9Y233)
# Sequence (Q9Y233 whole entry, looked up): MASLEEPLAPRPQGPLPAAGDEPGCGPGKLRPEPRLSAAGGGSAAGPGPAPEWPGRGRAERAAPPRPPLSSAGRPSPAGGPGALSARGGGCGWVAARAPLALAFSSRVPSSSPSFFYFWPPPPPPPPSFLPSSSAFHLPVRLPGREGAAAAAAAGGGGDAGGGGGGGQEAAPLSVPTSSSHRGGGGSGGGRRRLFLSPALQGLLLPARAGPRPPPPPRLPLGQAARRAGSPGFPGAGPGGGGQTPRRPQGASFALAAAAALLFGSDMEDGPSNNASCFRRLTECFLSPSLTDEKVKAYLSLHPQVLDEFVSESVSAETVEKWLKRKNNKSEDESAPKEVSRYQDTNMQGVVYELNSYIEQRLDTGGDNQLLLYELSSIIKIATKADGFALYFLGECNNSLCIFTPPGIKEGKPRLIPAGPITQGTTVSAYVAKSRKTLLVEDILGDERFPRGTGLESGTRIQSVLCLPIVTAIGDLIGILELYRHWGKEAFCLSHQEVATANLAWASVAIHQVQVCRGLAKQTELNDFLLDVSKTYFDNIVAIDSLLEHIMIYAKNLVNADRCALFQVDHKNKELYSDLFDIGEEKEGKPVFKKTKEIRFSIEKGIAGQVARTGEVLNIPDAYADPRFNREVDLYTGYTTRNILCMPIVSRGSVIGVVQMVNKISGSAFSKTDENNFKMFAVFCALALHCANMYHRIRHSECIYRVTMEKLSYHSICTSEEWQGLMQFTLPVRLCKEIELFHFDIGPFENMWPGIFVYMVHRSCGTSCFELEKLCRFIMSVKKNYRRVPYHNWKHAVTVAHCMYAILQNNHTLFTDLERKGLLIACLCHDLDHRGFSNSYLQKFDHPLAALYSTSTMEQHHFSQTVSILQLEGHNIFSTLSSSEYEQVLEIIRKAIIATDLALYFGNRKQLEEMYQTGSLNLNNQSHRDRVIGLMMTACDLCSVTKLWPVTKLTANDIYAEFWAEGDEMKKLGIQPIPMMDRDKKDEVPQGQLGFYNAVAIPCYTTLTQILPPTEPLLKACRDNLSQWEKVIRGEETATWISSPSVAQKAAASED
# Experiment: NVS_ENZ_hPDE10: NovaScreen (NVS) Enzymatic Assay for human Phosphodiesterase 10 (PDE10) (AID 2283195)
# How it was run: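 Biochemical single-readout PDE10A assay, cell-free, extracted protein. Compounds first screened at 25 uM in duplicate, hits then titrated to 50 uM max. Activity measured after 1 h; loss-of-signal fitted against DMSO negative control.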
SMILES,outcome,AC50
Cc1ncc([N+](=O)[O-])n1CCO,inactive,
CCC(C)c1cc([N+](=O)[O-])cc([N+](=O)[O-])c1OC(=O)OC(C)C (stereo not given),inactive,
OCCCCC(O)CO (stereo not given),,40.4 µM (active)
Oc1c(Cl)cc(Cl)c(Cl)c1Cc1c(O)c(Cl)cc(Cl)c1Cl,inactive,
CCCCSCCCC,,1 µM (active)

# Target: human Phosphoinositide 3-kinase alpha (PI3Ka), PIK3CA (gene 5290) (UniProt P42336)
# Sequence (P42336 whole entry, looked up): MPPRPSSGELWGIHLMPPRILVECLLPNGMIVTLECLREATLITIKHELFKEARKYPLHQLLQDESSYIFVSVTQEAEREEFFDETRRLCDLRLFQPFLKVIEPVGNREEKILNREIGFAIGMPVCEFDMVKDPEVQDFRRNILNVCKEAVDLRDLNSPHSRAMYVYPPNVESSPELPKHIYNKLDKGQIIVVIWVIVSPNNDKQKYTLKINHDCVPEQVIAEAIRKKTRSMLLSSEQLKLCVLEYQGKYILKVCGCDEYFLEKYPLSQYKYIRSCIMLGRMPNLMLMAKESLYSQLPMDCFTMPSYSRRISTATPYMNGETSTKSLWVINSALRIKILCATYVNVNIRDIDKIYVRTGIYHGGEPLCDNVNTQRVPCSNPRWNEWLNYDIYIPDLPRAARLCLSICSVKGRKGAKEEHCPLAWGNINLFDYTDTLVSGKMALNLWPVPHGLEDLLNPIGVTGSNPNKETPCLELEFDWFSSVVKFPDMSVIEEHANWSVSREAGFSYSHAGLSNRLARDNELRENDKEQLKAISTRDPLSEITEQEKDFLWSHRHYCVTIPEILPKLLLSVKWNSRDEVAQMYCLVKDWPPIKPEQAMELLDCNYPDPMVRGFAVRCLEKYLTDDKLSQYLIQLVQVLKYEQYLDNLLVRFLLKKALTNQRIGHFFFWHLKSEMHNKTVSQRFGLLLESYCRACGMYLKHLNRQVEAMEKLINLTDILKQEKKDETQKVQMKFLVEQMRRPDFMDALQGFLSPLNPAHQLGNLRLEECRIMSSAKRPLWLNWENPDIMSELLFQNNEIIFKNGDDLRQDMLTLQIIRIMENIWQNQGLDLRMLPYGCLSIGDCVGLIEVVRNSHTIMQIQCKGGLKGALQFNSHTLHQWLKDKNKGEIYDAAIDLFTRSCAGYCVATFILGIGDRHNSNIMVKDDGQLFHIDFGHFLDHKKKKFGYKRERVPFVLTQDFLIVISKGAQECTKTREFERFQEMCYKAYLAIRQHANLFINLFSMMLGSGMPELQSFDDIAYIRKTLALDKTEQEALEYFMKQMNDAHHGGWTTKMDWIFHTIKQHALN
# Experiment: NVS_ENZ_hPI3Ka: NovaScreen (NVS) Enzymatic Assay for human Phosphoinositide 3-kinase alpha (PI3Ka) (AID 2283196)
# How it was run: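 Recombinant human PI3Kα with fluorescent substrate, 1 h, product separated by electrophoretic mobility shift; 25 uM duplicate screen, hits (e.g., 30% inhibition) retested singly up to 50 uM; loss of signal vs DMSO.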
SMILES,AC50,outcome
CC(C)(N=C=O)c1cccc(C(C)(C)N=C=O)c1,9.87 µM (active),
CC(C)(C)CC(C)(C)c1ccc(OCCOCC[N+](C)(C)Cc2ccccc2)cc1,9.05 µM (active),
NC(=S)NNC(N)=S,,inactive
COCCOC(=O)c1ccccc1C(=O)OCCOC,,inactive
OCCCCC(O)CO (stereo not given),0.803 µM (active),
Oc1c(Cl)cc(Cl)c(Cl)c1Cc1c(O)c(Cl)cc(Cl)c1Cl,1.96 µM (active),
c1ccc2cc(Nc3ccc(Nc4ccc5ccccc5c4)cc3)ccc2c1,17.6 µM (active),

# Target: human Vascular Endothelial Growth Factor Receptor 1 (VEGFR1), FLT1 (gene 2321) (UniProt P17948)
# Sequence (P17948 whole entry, looked up): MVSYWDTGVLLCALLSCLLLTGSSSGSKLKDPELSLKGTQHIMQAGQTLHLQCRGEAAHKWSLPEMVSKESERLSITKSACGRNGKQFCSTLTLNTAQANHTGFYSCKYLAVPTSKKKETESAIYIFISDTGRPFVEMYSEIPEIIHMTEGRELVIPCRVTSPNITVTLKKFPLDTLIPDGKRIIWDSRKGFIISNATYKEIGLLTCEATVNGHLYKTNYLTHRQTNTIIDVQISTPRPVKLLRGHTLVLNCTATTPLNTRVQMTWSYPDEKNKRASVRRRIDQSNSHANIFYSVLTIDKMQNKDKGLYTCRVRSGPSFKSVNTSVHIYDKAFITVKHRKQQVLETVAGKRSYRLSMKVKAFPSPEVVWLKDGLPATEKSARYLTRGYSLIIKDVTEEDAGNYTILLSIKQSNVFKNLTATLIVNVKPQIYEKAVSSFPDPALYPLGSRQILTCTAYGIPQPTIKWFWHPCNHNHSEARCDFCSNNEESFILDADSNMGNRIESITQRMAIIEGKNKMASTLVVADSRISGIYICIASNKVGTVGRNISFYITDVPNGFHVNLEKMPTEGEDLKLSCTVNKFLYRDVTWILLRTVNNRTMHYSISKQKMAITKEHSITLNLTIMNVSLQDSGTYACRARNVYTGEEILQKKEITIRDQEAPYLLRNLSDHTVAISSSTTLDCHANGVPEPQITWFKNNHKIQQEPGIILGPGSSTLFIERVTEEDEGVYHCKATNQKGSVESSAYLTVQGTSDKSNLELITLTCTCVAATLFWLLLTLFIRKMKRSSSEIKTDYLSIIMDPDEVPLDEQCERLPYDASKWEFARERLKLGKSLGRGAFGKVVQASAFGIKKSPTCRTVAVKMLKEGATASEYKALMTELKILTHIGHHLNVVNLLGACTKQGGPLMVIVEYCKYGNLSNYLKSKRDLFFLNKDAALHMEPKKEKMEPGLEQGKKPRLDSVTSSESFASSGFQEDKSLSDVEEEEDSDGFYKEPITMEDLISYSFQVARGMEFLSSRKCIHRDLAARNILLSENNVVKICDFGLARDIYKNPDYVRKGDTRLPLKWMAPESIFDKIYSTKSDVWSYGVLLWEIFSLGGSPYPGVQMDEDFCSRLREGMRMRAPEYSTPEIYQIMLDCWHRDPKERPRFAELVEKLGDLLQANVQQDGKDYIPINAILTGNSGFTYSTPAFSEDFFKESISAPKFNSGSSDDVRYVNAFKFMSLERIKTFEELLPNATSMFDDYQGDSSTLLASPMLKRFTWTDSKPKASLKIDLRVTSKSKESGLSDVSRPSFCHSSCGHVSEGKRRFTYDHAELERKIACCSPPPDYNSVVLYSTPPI
# Experiment: NVS_ENZ_hVEGFR1: NovaScreen (NVS) Enzymatic Assay for human Vascular Endothelial Growth Factor Receptor 1 (VEGFR1) (AID 2283226)
# How it was run: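 Kinase activity of recombinant human VEGFR1 was read by fluorescence after electrophoretic separation of product from substrate, 1 h post-dosing; initial duplicate single-point testing at 25 uM, followed by concentration-series follow-up, with DMSO as baseline.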
SMILES,outcome,AC50
CN(C)C(=S)SC(=S)N(C)C,inactive,
COCCOC(=O)c1ccccc1C(=O)OCCOC,inactive,
Oc1c(Cl)cc(Cl)c(Cl)c1Cc1c(O)c(Cl)cc(Cl)c1Cl,,2.93 µM (active)

# Target: guinea pig Opioid, Kappa 1 Receptor (OpiateK), OPRK1 (gene 100135587) (UniProt P41144)
# Sequence (P41144 whole entry, looked up): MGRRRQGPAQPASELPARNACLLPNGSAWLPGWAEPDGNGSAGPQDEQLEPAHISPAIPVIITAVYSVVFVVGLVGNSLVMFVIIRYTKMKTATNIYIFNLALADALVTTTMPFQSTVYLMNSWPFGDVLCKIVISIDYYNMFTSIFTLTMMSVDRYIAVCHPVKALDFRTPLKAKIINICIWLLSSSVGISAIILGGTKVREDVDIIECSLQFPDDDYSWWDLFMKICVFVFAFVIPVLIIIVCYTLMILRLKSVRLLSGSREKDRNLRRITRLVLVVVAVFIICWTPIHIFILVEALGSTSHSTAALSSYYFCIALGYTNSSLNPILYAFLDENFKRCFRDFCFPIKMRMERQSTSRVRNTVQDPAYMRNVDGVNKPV
# Experiment: NVS_GPCR_gOpiateK: NovaScreen (NVS) G Protein-Coupled Receptor Assay for guinea pig Opioid, Kappa 1 Receptor (OpiateK) (AID 2283252);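 also: radioligand displacement from kappa opioid receptor in guinea pig cerebellar membranes; active means reduced radioligand binding relative to DMSO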
# How it was run: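 Cell-free tissue prep: guinea pig cerebellar membranes, radioligand displacement, 2 h incubation. Readout: filtration plus scintillation counting. Primary single-point 25 uM duplicate; actives retested in concentration series; DMSO negative control.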
row,SMILES,AC50
1,CC(C)(N=C=O)c1cccc(C(C)(C)N=C=O)c1,36.7 µM (active)
2,CN(C)C(=S)SC(=S)N(C)C,30.8 µM (active)
3,O=C1OC[C@H](Cc2cccc(O)c2)[C@H]1Cc1cccc(O)c1,5.5 µM (active)
